Screens deposited in PubChem by National Center for Advancing Translational Sciences (NCATS).
Compounds with a hit are over-represented: about 6.2% of the library has one in this group of screens.
S2 tox = reduces viability in counter-screen for ATXN expression inhibitors | S2 cells (HEK-293 line with an ATXN2-luciferase reporter) viability, CellTiter-Fluor protease fluorescence, 24 h | Potency, µM (series often up to 56.7 µM), hits mostly cytotoxic | 400,000 compounds, 0.49% hits; note: nearly all actives have a fitted effect of over 40% in size
HT1080 IDH1KD tx = kills HT-1080 cells with IDH1 knockdown | HT-1080 IDH1 knockdown viability, ATP luminescence, 48 h | Potency, µM (highest dose often 46.1 µM), usual class: cytotoxic | 360,000 compounds, 2% hits | AID 686971
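Luminescent ATP read-out (CellTiter-Glo, 10 min at room temperature) after 48 h compound exposure at 37 °C gave viability of IDH1-knockdown HT-1080 cells. Activity was normalised to DMSO and cell-free wells, then fitted as concentration-response curves.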
HT1080NT lethal = kills 2HG-producing HT-1080-NT fibrosarcoma cells. HT-1080-NT fibrosarcoma viability, CellTiter-Glo ATP luminescence, 48 h. Potency, µM (titrated, usually from 46.1 µM), usual class: cytotoxic. 360,000 compounds, 1.6% hits;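 note: NT is the 2HG producing partner of a matched IDH1 knockdown line; nearly all actives have a fitted effect of over 55% in size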
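Viability of the 2HG-overproducing fibrosarcoma line after 48 hours of compound exposure at 37 degrees C was determined by luminescence with CellTiter-Glo, and concentration-effect curves were then fitted and categorized.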
KB-3-1 cytotox = kills parental KB-3-1 adenocarcinoma cells. KB-3-1 viability, CellTiter-Glo ATP luminescence, 72 h. Potency, µM (highest dose often 46.1 µM), most hits filed as cytotoxic. 400,000 compounds, 1.4% hits; note: nearly all actives have a fitted effect of over 60% in size
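KB-3-1 cells, DMEM (no phenol red) + 10% FBS; compound by pin transfer, 72 h, 37 °C. Readout: CellTiter-Glo luminescence after 10 min. Data normalized, curve-fitted.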
ATXN2 expr inh = inhibitors of ATXN2 expression. HEK-293 ATXN2-luciferase reporter, luminescence, 24 h. Potency, µM (doses to about 57 µM), actives largely listed as inhibitors. 360,000 compounds, 0.72% hits; note: nearly all actives have a fitted effect of over 55% in size
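ATXN2-luciferase reporter cells (luciferase flanked by upstream and downstream ATXN2 gene portions) were treated 24 h at 37 °C with compounds at up to 57 uM. SteadyGlo luminescence gave expression; GF-AFC fluorescence gave viability.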
KB-V1 MDR tox = kills drug-selected multidrug resistant KB-V1 cells; 400,000 compounds, 3.4% hits; KB-V1 MDR cells viability, CellTiter-Glo, 72 h; AID 1347076; Potency, µM (top dose mostly 46.1 µM), usual class: cytotoxic; note: nearly all actives have a fitted effect of over 60% in size
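Cytotoxicity via CellTiter-Glo luminescence after 72 h compound exposure at 37 degrees C. Cells: drug-selected KB-V1 line, DMEM phenol-red free plus 10% FBS. Compounds tested at multiple concentrations; normalized data fitted to concentration-effect curves.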
A number is an active result; [ ] = remark or other dose. Calls come from the whole dose curve; as a rule, active = well fitted curve in the direction sought with a large enough effect; inconclusive = small, poorly fitted or top-dose-only effect, or another doubt; inactive = no such curve, though single readings can be large; an effect the other way counts as inactive or inconclusive.

For Cc1cc(N)n2ncc(-c3ccc(Cl)cc3)c2n1 the results were S2 tox inactive, HT1080 IDH1KD tx inconclusive, HT1080NT lethal inconclusive, KB-3-1 cytotox 18.4µM, ATXN2 expr inh inactive and KB-V1 MDR tox inconclusive.
For CCOC(=O)C1CCCN(C(=S)Nc2ccc(Nc3ccccc3)cc2)C1 (stereo not given) the results were S2 tox inactive, HT1080 IDH1KD tx inactive, HT1080NT lethal inactive, KB-3-1 cytotox inactive, ATXN2 expr inh inactive[11.3 µM] and KB-V1 MDR tox inactive.
Screening CC(=O)N1N=C(c2ccncc2)CC1c1ccccc1O (stereo not given) returned S2 tox inactive, HT1080 IDH1KD tx inactive, HT1080NT lethal inactive, KB-3-1 cytotox inconclusive, ATXN2 expr inh inactive and KB-V1 MDR tox inactive.
Fc1ccc(-n2cc(-c3ccccc3)c3c(=S)nc[nH]c32)cc1 was read as HT1080 IDH1KD tx inconclusive, HT1080NT lethal inactive, KB-3-1 cytotox 18µM, ATXN2 expr inh inactive and KB-V1 MDR tox inactive.
Clc1ccccc1CN(Cc1ccccc1)C(c1cccs1)c1nnnn1C1CCCC1 (stereo not given) was read as S2 tox inactive, HT1080 IDH1KD tx inactive, HT1080NT lethal inactive, KB-3-1 cytotox inconclusive, ATXN2 expr inh inactive and KB-V1 MDR tox inconclusive.
`COc1cccc(C(=O)NCc2ccc(N3CCN(C(=O)OC(C)(C)C)CC3)cc2)c1` gave S2 tox inactive, HT1080 IDH1KD tx inactive, HT1080NT lethal inactive, KB-3-1 cytotox inactive, ATXN2 expr inh inactive and KB-V1 MDR tox inactive.
For O=S1(=O)N=C(Oc2ccccc2C(F)(F)F)c2ccccc21 the results were KB-3-1 cytotox inactive and KB-V1 MDR tox inconclusive.
Screening CCOC(=O)N1CCC(NC(=O)CS(=O)Cc2nc(-c3ccc(Cl)cc3)oc2C)CC1 (stereo not given) returned S2 tox inactive, HT1080 IDH1KD tx inconclusive, HT1080NT lethal 18.4µM, KB-3-1 cytotox inactive and KB-V1 MDR tox inactive.
For O=C(NC1CCCCC1)C(c1ccncc1)n1c(=O)c(-c2cc3ccccc3[nH]2)nc2ccccc21 (stereo not given) the results were HT1080 IDH1KD tx inconclusive, HT1080NT lethal inconclusive, KB-3-1 cytotox 20.6µM and KB-V1 MDR tox 16.4µM.
Cc1ccc(NC(=O)Cn2c(=O)n(Cc3nc(-c4ccccc4)no3)c(=O)c3cc4c(cc32)OCO4)cc1C was read as S2 tox inactive, KB-3-1 cytotox inactive, ATXN2 expr inh inactive and KB-V1 MDR tox inactive.
For COc1cccc(NS(=O)(=O)c2ccc3c(c2)N(C)C(=O)CC(=O)N3C)c1 the results were S2 tox inactive, KB-3-1 cytotox inactive, ATXN2 expr inh inactive and KB-V1 MDR tox inconclusive.
O=C(Nc1nnc(COc2ccccc2F)s1)Nc1ccccc1F was read as S2 tox inactive, HT1080 IDH1KD tx inconclusive, HT1080NT lethal inconclusive, KB-3-1 cytotox inactive, ATXN2 expr inh inactive and KB-V1 MDR tox inactive.
O=C(Nc1ccccc1)c1cc([N+](=O)[O-])ccc1N1CCCCC1 was read as S2 tox inactive, HT1080 IDH1KD tx inactive, HT1080NT lethal inactive, KB-3-1 cytotox inactive, ATXN2 expr inh inactive and KB-V1 MDR tox inactive.
CC(C)(C)NC(=O)C(c1ccccc1F)n1c(=O)c(-c2cc3ccccc3[nH]2)nc2ccccc21 (stereo not given) was read as HT1080 IDH1KD tx inconclusive, HT1080NT lethal inactive, KB-3-1 cytotox inconclusive and KB-V1 MDR tox inactive.
Screening CCN(CC)c1ccc(NC(=O)Cn2nc(C)n3cccc3c2=O)c(C)c1 returned KB-3-1 cytotox inactive and KB-V1 MDR tox inactive.
For O=C(NC1CCCc2ccccc21)C1CCN(S(=O)(=O)c2ccccc2F)CC1 (stereo not given) the results were S2 tox inactive, HT1080 IDH1KD tx inactive, HT1080NT lethal inactive, KB-3-1 cytotox inactive, ATXN2 expr inh inactive and KB-V1 MDR tox 7.3µM.
Screening CCOC(=O)C(/C(C)=N/NC(=O)C1CC1c1ccccc1)C(C)C (stereo not given) returned S2 tox inactive, HT1080 IDH1KD tx inactive, HT1080NT lethal inactive, KB-3-1 cytotox inactive, ATXN2 expr inh inactive and KB-V1 MDR tox 16.4µM.
CC(=O)Nc1cccc(-c2ccnc3c2CC(C(=O)NCc2cccs2)O3)c1 (stereo not given) was read as S2 tox inconclusive, HT1080 IDH1KD tx 0.65µM, HT1080NT lethal inconclusive, KB-3-1 cytotox 5.8µM, ATXN2 expr inh inactive and KB-V1 MDR tox inactive.
Screening CCOc1ccc(C(=O)Nc2ccccc2N2CCCC2)cc1 returned S2 tox inactive, HT1080 IDH1KD tx inactive, HT1080NT lethal inactive, KB-3-1 cytotox 23.1µM, ATXN2 expr inh inactive and KB-V1 MDR tox inconclusive.
